VACV mCherry inh – vaccinia inhibition (mCherry reporter); Vaccinia virus mCherry reporter infection, fluorescence; Potency, µM (highest dose often 36.5 µM), usual class: inhibitors; hit rate 0.63% among 310,000; AID 720579; calls by dose curve; tested in A549 cells; also: nearly all actives have a fitted effect of over 35% in size
Vaccinia Venus – inhibitors of vaccinia virus (Venus reporter); Vaccinia virus Venus reporter expression, fluorescence; Potency, µM (highest dose often 36.5 µM), actives largely listed as inhibitors; hit rate 0.46% among 330,000; AID 720580; calls by dose curve; tested in A549 cells; also: nearly all actives have a fitted effect of over 30% in size
FMDV inh – foot and mouth disease virus antiviral activity; FMDV antiviral cell-based qHTS; Potency, µM (top dose mostly 57.9 µM), actives largely listed as inhibitors; hit rate 1.2% among 410,000; calls by dose curve; tested in HEK293T cells; also: read-out not given here; nearly all actives have a fitted effect of over 45% in size
HCMV antiviral – blocks human cytomegalovirus replication | hit rate 4.5% among 410,000 | HFF cells, HCMV-luciferase reporter, 72 h; active compounds read low | activity change, negative = inhibition, % at 57.5 µM | AID 1259415; in the data active = activity change below about -60%; inconclusive = no clear call, values can overlap the other calls; inactive = above about -39%
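Two compound doses tested in HFFs infected with HCMV-luciferase, MOI 1 PFU/cell, 72 h at 37C. Lysate luminescence read with OneGlo; data normalized against buffer-only and 10uM Salinomycin inhibitor controls.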
HCV inhibitor – inhibitors of hepatitis C virus infection | hit rate 3.4% among 340,000 | AID 651820 | Potency, µM (series often up to 41.8 µM), most hits filed as inhibitors | Huh7.5.1 HCVcc-Cre infection, luciferase reporter, 44 h; active = well fitted inhibition curve with a large enough effect; inconclusive = small, poorly fitted or top-dose-only effect, or another doubt; inactive = no such curve, though single readings can be large or run the other way
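Luciferase read-out (15 sec integration) after a 15 min room-temperature substrate step quantifies HCVcc-Cre infection. Cells, 1,000 per well, had compound added 4 h post-plating, then virus at ~0.5 moi, and were cultured 44 h.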
Large screens that a line does not name were inactive; ! = repeats disagree. In the library only some 7.3% were active in any assay of this set; here they are far more common.

CCOC(=O)c1c2c(n(C)c1C)C(=O)C(=O)c1ccc(Br)cc1-2	FMDV inh 8.91µM, HCMV antiviral -97.5, HCV inhibitor inconclusive
O=C(COc1ccccc1)NCC(c1ccc(Cl)cc1)N1CCCCC1 (configuration not stated)	none (no result: HCV inhibitor)
COc1ccccc1CCNC(=O)c1ccc(NC(=O)N2CC(C)Sc3ccccc32)cc1 (configuration not stated)	FMDV inh inconclusive (no result: HCV inhibitor)
Cn1c(=O)oc2cc(S(=O)(=O)N3CCCC(C(=O)Nc4ccccn4)C3)ccc21 (configuration not stated)	FMDV inh inconclusive
Cc1ccc(C)c(NC(=O)c2cccc(Oc3ccc([N+](=O)[O-])cc3Cl)c2)c1	VACV mCherry inh inconclusive, Vaccinia Venus inconclusive, HCMV antiviral inconclusive, HCV inhibitor inconclusive
C[C@]12c3[nH]c4ccccc4c3CCN1C(=O)C(CC(=O)NCC13CC4CC(CC(C4)C1)C3)C[C@@H]2C(=O)N1CCOCC1 (some centres not stated)	Vaccinia Venus inconclusive, FMDV inh inconclusive, HCV inhibitor inconclusive
O=C1c2ccccc2C(=O)c2c1cccc2-n1nnc2ccccc21	none
COc1ccccc1CN(C)C(=O)c1cccc(S(=O)(=O)N2CCCc3ccccc32)c1	HCV inhibitor 10µM
Cc1ccc(NC(=S)NCCc2c[nH]c3ccccc23)c(C)c1	HCMV antiviral -90, HCV inhibitor inconclusive (no result: VACV mCherry inh, Vaccinia Venus)
COc1ccc([N+](=O)[O-])cc1NC(=O)Nc1cccc(Cl)c1	FMDV inh inconclusive, HCMV antiviral -62, HCV inhibitor inconclusive
CC(C)(C)c1ccc(-n2ncc3c2CCCC3NC(=O)c2ccncc2)cc1 (configuration not stated)	FMDV inh inconclusive, HCV inhibitor inconclusive
CC(C)CC(=O)Nc1nnc(SCC(=O)Nc2nccs2)s1	HCMV antiviral -63 (no result: HCV inhibitor)
COc1ccc(-c2csc(Nc3ccc(Oc4ccccc4)cc3)n2)cc1	FMDV inh inconclusive, HCMV antiviral -65 (no result: HCV inhibitor)
Cc1[nH]nc2ncc(C(=O)c3ccccc3O)cc12	HCMV antiviral -82 (no result: VACV mCherry inh, Vaccinia Venus)
CC(C)(C)Cc1c(-c2ccc(C#N)cc2)nc2c(Cl)cc(C(F)(F)F)cn12	FMDV inh inconclusive, HCMV antiviral -83 (no result: HCV inhibitor)
CCn1c([N+](=O)[O-])nc2c1c(=O)[nH]c(=O)n2C	FMDV inh inconclusive, HCMV antiviral -98, HCV inhibitor 11µM (no result: VACV mCherry inh, Vaccinia Venus)
Brc1ccc2c(ccc[n+]2CCc2ccccc2)c1	none (no result: FMDV inh, HCMV antiviral, HCV inhibitor)
COc1ccc(S(=O)(=O)N2CCOC2CNC(=O)C(=O)NCCc2c[nH]c3ccccc23)cc1C (configuration not stated)	VACV mCherry inh inconclusive, Vaccinia Venus inconclusive, FMDV inh inconclusive, HCV inhibitor 11µM
CCCCCCCCCCCCCC(=O)Nc1ccc(/C=C/c2ccnc3ccccc23)cc1	none (no result: FMDV inh, HCMV antiviral, HCV inhibitor)
CCc1ccc(-c2nc(SCC(=O)N(CCOC)c3c(N)n(Cc4ccccc4)c(=O)[nH]c3=O)n[nH]2)cc1	HCMV antiviral -78.7
CCN(c1ccccc1C)S(=O)(=O)c1nnc(NC(=O)c2ccc(OC)c(OC)c2)s1	none (no result: HCV inhibitor)
CCN(CC)c1cc(CS(=O)c2ccccc2)nc(-c2ccccc2)n1 (configuration not stated)	HCMV antiviral -61, HCV inhibitor inconclusive
CCOc1ccc(NC(=O)c2nc(S(=O)(=O)Cc3ccccc3C)ncc2Cl)cc1	none (no result: FMDV inh, HCMV antiviral, HCV inhibitor)
CC(/C=N\NC(=O)Cn1c(C)nc2ccccc21)=C\c1ccccc1	FMDV inh inconclusive, HCMV antiviral -86, HCV inhibitor inconclusive
O=c1c(N2CCN(c3cccc(Cl)c3)CC2)csc2ccc(Cl)cc12	none (no result: HCV inhibitor)
COc1c2ccccc2nn1-c1ccc(I)cc1	none (no result: VACV mCherry inh, Vaccinia Venus, FMDV inh, HCV inhibitor)
C[n+]1ccnc2ccccc21	VACV mCherry inh 7.9µM, Vaccinia Venus 2.2µM (no result: FMDV inh, HCMV antiviral, HCV inhibitor)
CCN(CC)CCCC(C)Nc1c2ccc(Cl)cc2nc2ccc(OC)cc12 (configuration not stated)	Vaccinia Venus inconclusive (no result: HCMV antiviral, HCV inhibitor)

Compound activity as filed in PubChem BioAssay.
